# Laboratory results as given in PubChem BioAssay (NCI).
# The panel holds about 83,000 compounds, 20% with a hit somewhere; the sample as a whole holds those more often.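 Percent growth is the endpoint: 0 to 100 indicates growth inhibition (40 means 60% inhibition), 0 means no net growth, and negative values indicate cell death.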 A number with no mark means an inactive call. Calls of active or inactive are those of the source. Rule for the calls: active = growth percent below 10; inactive = the rest.
# How the values were obtained:
# Assay in all cases: NCI-60 one-dose screen, 48 h (100 = growth as untreated, 0 = no growth, -100 = all killed)
# Details in all cases: 10 µM unless noted
# [1] = system: DU-145 prostate
# [2] = system: K-562 leukemia
# [3] = system: MALME-3M melanoma
# [4] = system: MDA-MB-231 breast
# [5] = system: RXF 393 renal
# [6] = system: SF-268 CNS
# [7] = system: SF-295 CNS
# [8] = system: SF-539 CNS
# [9] = system: UACC-257 melanoma
SMILES,growth [1],growth [2],growth [3],growth [4],growth [5],growth [6],growth [7],growth [8],growth [9]
COc1cc(/C=C2/C(=O)Nc3ccc(Cl)cc32)ccc1OCc1ccc(Cl)cc1,89.5%,88.6%,82.3%,86.9%,93.4%,90.2%,97.7%,92.2%,102%
OCC(Nc1ncnc2ccc(-c3cnc4cnccn34)cc12)c1ccccc1 (configuration not stated),47.4%,60.2%,81.5%,83.2%,65.4%,75.9%,64.7%,79%,80.7%
CC1CC(=O)C2=C(C1)Nc1ccc(Br)cc1CC2c1c[nH]c2ccc(Br)cc12 (configuration not stated),71.6%,21.6%,59.3%,68.8%,69%,67.8%,4.8% (active),54.8%,67.9%
O=C(CSc1nc2ccccc2c(=O)n1-c1ccccc1)N/N=C/c1ccc(Oc2ccc(Br)cc2)cc1,38.3%,62.5%,54.9%,50.9%,62.2%,84.3%,83.7%,68.7%,93.7%
C=C1CCc2nc(SCC(=O)O)ccc2N1,110%,98.5%,104%,105%,94.1%,103%,104%,101%,105%
CCc1cc(OC(=O)N2CCC(N3CCCCC3)CC2)ccc1Nc1cc(-c2ccc(-n3cccn3)cc2)[nH]n1,-26.3% (active),-17.2% (active),-6.02% (active),59.5%,52.5%,75.9%,62.4%,-54.8% (active),-49.1% (active)
C#C[C@]1(O)CC[C@H]2[C@@H]3CC=C4c5sc(Nc6ncccc6C)nc5CC[C@]4(C)[C@H]3CC[C@@]21C,36.8%,-9.62% (active),-19% (active),12.8%,-75.3% (active),7.66% (active),-70% (active),-56.4% (active),-35.8% (active)
CCN(CC)CCOc1ccc(C(=C(C)Cc2ccc(OC)cc2)c2ccc(OCCN(CC)CC)cc2)cc1,74.5%,-4.16% (active),-75.5% (active),55.4%,41.9%,70%,52.8%,-45.9% (active),62.6%
CC1=C(C)C(=O)C(Nc2ccc(C)c(C)c2)=C(Br)C1=O,109%,-2.41% (active),114%,65.1%,87.9%,98.4%,92.9%,98.9%,98.5%
COc1cc(-c2nc(-c3ccccc3)[nH]c2-c2ccnc(NCCCNS(=O)(=O)c3ccc(C)cc3)n2)ccc1F,86.7%,58.9%,100%,91.7%,82.7%,80.2%,99.6%,89.4%,99.7%
CCOC(=O)c1cccc(NC2=C(Cl)C(=O)C(C)=C(C)C2=O)c1,104%,0.169% (active),104%,28%,102%,92.8%,102%,95.8%,93.3%
O=C(O)CC1CCN(c2ccc3nnc(Cl)n3n2)CC1,107%,105%,102%,112%,109%,100%,102%,102%,109%
CCN(CC)CCOc1ccc(C(=C(C)c2ccc(OC)cc2)c2ccc(OCCN(CC)CC)cc2)cc1,37.8%,-12.4% (active),-92.1% (active),-54.3% (active),-77.8% (active),6.51% (active),-64.1% (active),-88.2% (active),-67.2% (active)
N#Cc1cnc2ccc(-c3cnc4n[nH]nc4c3)cc2c1N1CCc2cc(F)c(Cl)cc21,14.6%,28.1%,1.37% (active),21.2%,-22.2% (active),16.7%,2.19% (active),2.37% (active),23.9%
C/C(=N\NC(=O)/C=C/CC(=O)O)c1nnn(-c2ccc([N+](=O)[O-])cc2)c1C,104%,103%,97.9%,104%,106%,96.9%,97%,100%,105%
COC(=O)CNC(=O)c1cccc(-c2cc(=O)c3c(OC)c(OC)c(OC)cc3o2)c1,108%,125%,95.2%,101%,99.4%,101%,101%,103%,103%
C/C(=N\NC(N)=S)c1nnn(-c2ccc([N+](=O)[O-])cc2)c1C,104%,119%,92.8%,96.2%,66.2%,97%,98.8%,97.5%,98.4%
CC(C)Sc1nc(-c2ccccc2)c(C#N)c(N2CCOCC2)n1,83.1%,62.4%,36.5%,63.7%,45.7%,79%,51.1%,50.2%,97.5%
Clc1cccc(/C=N/Nc2nc(N/N=C/c3cccc(Cl)c3)nc(N3CCCCC3)n2)c1,94.6%,83%,109%,116%,93.4%,92%,93%,105%,111%
NC1=NC2(CCCC2)N(c2ccc(S(=O)(=O)Nc3nccs3)cc2)C(N)=N1,111%,96.5%,101%,100%,104%,105%,104%,95%,101%
CN1CCN(CCCCCC(=O)Nc2nc(-c3cccc(NS(=O)(=O)c4cccc5c(N(C)C)cccc45)c3)cs2)CC1,84.8%,7.02% (active),17.5%,68.8%,50.9%,90.9%,35.6%,58.2%,42.7%
CCCc1[nH]c(-c2cc(N)ccc2Cl)c2c1C(=O)CCCC2,107%,93.1%,93.7%,100%,102%,97.3%,80.8%,98.3%,104%
CN1CCN(Cc2ccc(/C=N/Nc3ccnc4cc(Cl)ccc34)cc2)CC1,75.1%,4.76% (active),94.5%,71.5%,74.6%,99.8%,90%,64.7%,111%
CCCCc1nc2c(N)nc3ccccc3c2n1Cc1ccc(OC)cc1,83.4%,23.2%,87.6%,75.8%,58.4%,81.1%,56.5%,84.2%,72%
C#CCOc1ccc(-c2csc(NC(=O)C=C)n2)cc1NS(=O)(=O)c1cccc2c(N(C)C)cccc12,44.6%,9.26% (active),62.5%,31.7%,-6.3% (active),64.7%,66.8%,3.55% (active),68.6%
CCN(CC)S(=O)(=O)c1ccc(-c2nc(C(Cl)Cl)nc3cc(C)nn23)cc1,15.9%,8.36% (active),-7.09% (active),-0.482% (active),13.3%,56.1%,48%,50.7%,59.3%
C/C(=N\NC(=O)Nc1ccccc1)c1nnn(-c2ccc([N+](=O)[O-])cc2)c1C,105%,113%,108%,106%,78.2%,103%,108%,99.9%,108%
O=C(COc1ccc(/C=C2\C(=O)Nc3cc(Cl)ccc32)cc1)Nc1ccc(Cl)cc1,85.9%,32.8%,98.7%,82.8%,76.4%,72.6%,66%,66.8%,78.4%
